# Results filed as inconclusive are left out. Active and inactive are the calls of the source. The call rests on the fitted dose curve; in most records, active means well fitted cell-killing curve with a large enough effect; inconclusive means small, poorly fitted or top-dose-only effect, or effect the other way; inactive means no such curve, though single readings can be large or run the other way.
# Experiment: Quantitative High-Throughput drug screen in 47 multiple myeloma cell lines against the NCATS MIPE library collection: INA6_PLB cell viability assay (AID 1918965; further: nearly all actives have a fitted effect of over 55% in size)
# Conditions: INA6 myeloma viability, CellTiter-Glo ATP luminescence, 48 h; series mostly up to 45.8 µM
# Summary of the method: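 Relative luminescence from CellTiter-Glo served as the viability signal, referenced to DMSO-treated (100%) and cell-free medium (0%) controls. Treatment lasted 48 hours at 37C with 500 cells per well.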
# Potency means the concentration at half of the fitted maximal effect.
row,Structure (SMILES),Potency
1,CN(C)CC[C@H](CSc1ccccc1)Nc1ccc(S(=O)(=O)NC(=O)c2ccc(N3CCN(Cc4ccccc4-c4ccc(Cl)cc4)CC3)cc2)cc1[N+](=O)[O-],18.7 µM (active)
2,O=c1[nH]c(=O)n([C@H]2C[C@@H](O)[C@@H](CO)O2)cc1C(F)(F)F,1.87 µM (active)
3,CCOC(=O)N1CCN([N+]([O-])=NOc2cc(ON=[N+]([O-])N3CCN(C(=O)OCC)CC3)c([N+](=O)[O-])cc2[N+](=O)[O-])CC1,2.35 µM (active)
4,O=C(CC12CC3CC(CC(C3)C1)C2)Nc1cccc2nc(NCCNCCO)ccc12,9.35 µM (active)
5,COc1ccc(-c2oc3c(CC=C(C)C)c(O)cc(O)c3c(=O)c2O)cc1,16.6 µM (active)
6,N#CC(c1ccnc(NCCc2cccnc2)n1)c1nc2ccccc2s1 (stereo unspecified),3.72 µM (active)
7,CN[C@@H]1CN(c2ccc3c(=O)c(C(=O)O)cn(-c4nccs4)c3n2)C[C@@H]1OC,1.44 µM (active)
8,CCC(C)SSc1ncc[nH]1 (stereo unspecified),4.69 µM (active)
9,CCOC(=O)c1c(CSc2ccccc2)n(C)c2cc(Br)c(O)c(CN(C)C)c12,16.6 µM (active)
10,C[C@@H]1O[C@@H](O[C@H]2CC[C@@]3(C)[C@H](CC[C@@H]4[C@H]3C[C@@H](O)[C@]3(C)[C@@H](C5=CC(=O)OC5)CC[C@]43O)C2)C[C@H](O)[C@@H]1O[C@H]1C[C@H](O)[C@H](O[C@H]2C[C@H](O)[C@@H](O)[C@@H](C)O2)[C@H](C)O1 (stereo in doubt),0.171 µM (active)
11,CNC1CCC(N(Cc2cccc(-c3ccncc3)c2)C(=O)c2sc3ccccc3c2Cl)CC1 (stereo unspecified),7.43 µM (active)
